ChEMBL document CHEMBL1201862, “PubChem BioAssay data set” (2004)
Among all 44,000 sequences or so, about 2,900 (6.6%) were called active. Rule as the data show it: active = GI50 up to about 1.1 µM and inactive = higher. A selection follows. Potency and affinity values are given separately.

What follows are substances tested on NCI/ADR-RES.
CISPLATIN, CHEMBL11359 was tested, and the GI50 was 4.93 µM. Work on “[Bis(aminomethyl)tetramethylenesilane]dichloropaltinum(II), CHEMBL2146205” yielded a GI50 of 5.22 µM. “[Bis(aminomethyl)tetramethylenesilane]tetrachloropaltinum(IV), CHEMBL2146189” was tested, and the GI50 was 5.69 µM. “[Bis(aminomethyl)pentamethylenesilane]tetrachloropaltinum(IV), CHEMBL2146204” showed a GI50 of 1.91 µM. In the case of “[Bis(aminomethyl)pentamethylenesilane]dichloropaltinum(II), CHEMBL2146202”, the GI50 is reported as 14.3 µM. Work on “[Bis(aminomethyl)dimethylsilane]tetrachloroplatinum(IV), CHEMBL2146190” yielded a GI50 of 15 µM.
